# In the library only some 11% were active in any assay of this set; here they are far more common.
# 3T3 cytotox – NIH 3T3 cell cytotoxicity | NIH 3T3 viability, CellTiter-Glo ATP luminescence, 48-72 h | Potency, µM (titrated, usually from 96.7 µM), for inactives: at the top dose activity change, negative = cytotoxicity, hits mostly inhibitors | 4.3% of 94,000 active | AID 1345082; further: nearly all actives have a fitted effect of over 55% in size
#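 ATP-dependent luminescence (CellTiter-Glo) served as the viability signal for NIH 3T3 cells treated with compound for 48 or 72 hr at 37 °C.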
# hNpr1 antagonist – blocks ANP-stimulated signaling of human Npr1 receptor | P16066 | HEK293 hNpr1 GloSensor cGMP, ANP-stimulated luminescence | Potency, µM (series often up to 46.3 µM), for the others: top-dose activity change, negative = inhibition, hits mostly inhibitors | 1.6% of 76,000 active; calls by dose curve; further: nearly all actives have a fitted effect of over 60% in size
#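 HEK293 cells stably expressing human Npr1 and cGMP GloSensor pGS-40F, loaded 2 h with 2% GloSensor reagent, given compound 30 min at room temperature. Luminescence read before and 20 min after 0.1 nM hNppA.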
# FLuc inh – blocks purified firefly luciferase enzyme activity; 2.5% of 76,000 active; Potency, µM (top dose mostly 115 µM), hits mostly inhibitors; AID 1347043; purified P. pyralis luciferase, luminescence, biochemical; P08659; further: nearly all actives have a fitted effect of over 65% in size
# Target sequence (P08659 whole entry, looked up): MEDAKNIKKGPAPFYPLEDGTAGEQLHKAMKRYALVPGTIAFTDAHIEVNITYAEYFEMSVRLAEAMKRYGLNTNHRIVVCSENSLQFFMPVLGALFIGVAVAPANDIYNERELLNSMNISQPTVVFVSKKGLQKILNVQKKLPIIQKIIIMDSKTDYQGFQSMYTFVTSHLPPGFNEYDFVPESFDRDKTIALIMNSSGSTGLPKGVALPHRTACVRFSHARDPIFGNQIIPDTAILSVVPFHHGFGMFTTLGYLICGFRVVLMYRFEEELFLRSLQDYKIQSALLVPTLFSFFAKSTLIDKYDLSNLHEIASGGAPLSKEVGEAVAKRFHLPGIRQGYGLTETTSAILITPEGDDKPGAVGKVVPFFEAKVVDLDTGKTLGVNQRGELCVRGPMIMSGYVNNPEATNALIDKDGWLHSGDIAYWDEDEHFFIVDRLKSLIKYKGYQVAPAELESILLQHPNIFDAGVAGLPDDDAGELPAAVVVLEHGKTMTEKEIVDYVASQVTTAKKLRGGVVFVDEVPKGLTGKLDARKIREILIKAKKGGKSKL
#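 FLuc 10nM, D-luciferin 10uM, ATP 10uM, Mg acetate 10mM, Tris acetate pH 7.5, Tween/BSA; cpd qHTS; enzyme added last; CCD luminescence.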
# HEK cytotox – HEK 293 cell cytotoxicity. HEK 293 viability, ATP luminescence (CellTiter-Glo), 48-72 h. Potency, µM (highest dose often 115 µM), for the others: at the top dose activity change, negative = cytotoxicity, actives largely listed as inhibitors. 6.6% of 94,000 active; further: nearly all actives have a fitted effect of over 60% in size
#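 HEK 293 cells at 250 cells/well were exposed to compounds by pintool transfer for 48 or 72 hr at 37 degree Celsius, 5% CO2. Viability was read as ATP-coupled luminescence with CellTiter-Glo after 10 min at room temperature.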
# The depositor's hits bear a star; i = inactive; ? = inconclusive; . = no result given; [ ] = remark or other dose. Unless noted, the call rests on the fitted dose curve; in most records, active means well fitted curve in the direction sought with a large enough effect; inconclusive means small, poorly fitted or top-dose-only effect, or another doubt; inactive means no such curve, though single readings can be large; an effect the other way counts as inactive or inconclusive. On the % scale 0 is the no-effect control and ±100 the full control effect; potency means the concentration at half of the fitted maximal effect.
SMILES,3T3 cytotox,hNpr1 antagonist,FLuc inh,HEK cytotox
CNC(=O)[C@@H](Cc1ccccc1)N1CCC[C@H]1C(=O)NCCN(C)C,5%[138 µM],6%[70.6 µM],i,i
O=C(Cc1ccc(N(Cc2cccc(F)c2)C(=O)c2ccco2)cc1)NCc1ccccc1,?,-23%,i,?
COc1cccc([S+](=O)([O-])N2CCC3(CC2)NC(=O)c2ccccc2O3)c1,?,?,i,40µM*
O=C(NCCc1cccs1)C1CCN(C(=O)c2ncn3c2COC(c2ccc(F)cc2)C3)CC1 (stereo not drawn),i,-2%,i,-2%
CN(C)CCNC(=O)c1ccc(-c2ccc(N3CCCCCC3)nc2)cc1,18µM*,-2%,?,32µM*
O=C(NCC1CC1)c1cn2cc(-c3cccc(C(F)(F)F)c3)sc2n1,-28%,.,.,?
CN1CCN(c2cc(=O)c3ccnc(Nc4ccc(F)c(Cl)c4)c3o2)CC1,100µM*,2%[70.6 µM],i,?
Cn1c2c(c3ccccc31)CN(C(=O)Nc1cccc(Br)c1)CC2,32µM*,-9%,?,?
CC(C)CNC(=O)Nc1cccc(-c2ccc(N3CCC(C)CC3)nn2)c1,-20%,7.1µM*,0.32µM*,-8%
CCN1c2cc(C(=O)Nc3ccc(OC)c(Cl)c3)ccc2C(=O)N2CCCC21 (stereo not drawn),-23%,-2%,i,?
CC(=O)N1CC(C(=O)NC(C)c2ccccc2)CC(c2cccc(C)c2)C1 (stereo not drawn),-17%,-1%,i,-18%
COc1cccc(-c2cccc(C(=O)N3CCCC3C(=O)NC3CCC3)c2)c1 (stereo not drawn),-29%,.,.,-27%
COc1cccc(-c2cccc(C(=O)N3CCCC3C(=O)N3CCCC(C)C3)c2)c1 (stereo not drawn),-18%,.,.,?
Cc1nc2c(c(-c3ccc(O)cc3)n1)CN(Cc1ccc(C(F)(F)F)cc1)CC2,-31%,-1%,i,?
CNC(=O)c1cc(C2CC2)nc2c1c(C1CCN(C(=O)Cc3ccccc3)CC1)nn2C,-21%,.,.,89µM*
COCCOc1ccc(-c2noc([C@@H]3CCCN3C3CCCCC3)n2)cn1,-9%[174 µM],1%[70.6 µM],i,100µM*
Cc1ccc(-c2cc(N3CCCN(C(=O)c4ccco4)CC3)n[nH]2)cc1C,32µM*,-10%,i,?
CN1CC2(CCN(C(=O)Cc3c[nH]c4ccccc34)CC2)CC1C(=O)N1CCOCC1 (stereo not drawn),-3%,-2%,i,-2%
CC(C)N1C[C@@H]2C[C@H]1C(=O)N(Cc1ccccc1)c1ccccc1O2,50µM*,-22%[70.6 µM],i,?
Cc1cc(=O)n(CC(=O)Nc2cccc(C)c2C)c(N(C)Cc2ccccc2)n1,?,-17%,i,?
Cn1cc(CNc2ccc(-c3nc(CCCc4ccccc4)no3)cn2)cn1,?,?,40µM*,?
O=C(C1CC1)N1CCOc2ccc(CN3CCCC3)cc2C1,-2%,2%,i,1%
CCn1cc(CN2CCC(N3C(=O)C4(CCCCC4)C3c3ccncc3)CC2)c(C)n1 (stereo not drawn),-13%,3%,i,?
COc1cccc(CN2CC[C@@H]3C(=O)NCCCCCCN(Cc4ccncc4)[C@@H]3C2)c1,?,-8%,i,?
CCc1nc(CN2CCOC(c3ccc4cc(OC)ccc4c3)C2)no1 (stereo not drawn),?,2%,40µM*,?
SMILES,3T3 cytotox,hNpr1 antagonist,FLuc inh,HEK cytotox
COc1ccc(CN2CC(c3ncc4c(-c5ccccc5)nccn34)C2)cc1O,89µM*,-25%[70.6 µM],i,?
CC1=C[C@@H](CNC(=O)c2ccncc2)[C@H](C(C)C)C[C@H]1CC(=O)N1CCN(C)CC1,-18%[174 µM],-3%[70.6 µM],20µM*,-16%[172 µM]
CCOC(=O)C1(Cc2ccccc2F)CCCN(C(=O)C2=C(C)OCCO2)C1 (stereo not drawn),-30%,0%,i,?
c1cc(-c2cc(-c3ccc4cn[nH]c4c3)cn3cncc23)ccn1,18µM*,-2%[70.6 µM],i,63µM*
CCc1cccc(NC(=O)N2CCCC(c3noc(COc4ccccc4)n3)C2)c1 (stereo not drawn),32µM*,?,i,?
O=C(Nc1cccc2ccccc12)O[C@@H]1CO[C@H]2[C@@H]1OC[C@@H]2NS(=O)(=O)Cc1ccccc1,-2%,-2%,i,-1%
COc1ccc(Nc2cnc3ccc(-c4cccc(CO)c4)nn23)cc1OC,?,-15%[70.6 µM],?,?
O=C1NCCCCCCN(Cc2ccc(C(F)(F)F)cc2)[C@H]2CCC[C@@H]12,?,-23%,i,40µM*
CNC(=O)c1cc(C)nc2onc(C3CCN(C(=O)NC4CCCC4)CC3)c12,-25%,.,.,-15%
CN(Cc1ccc(F)cc1)c1ccc2ncc(Nc3ccc(CCO)cc3)n2n1,22µM*,-11%[70.6 µM],i,?
Cn1ncc2c(C(=O)NCC3CC3)cc(-c3ccc(F)cc3)nc21,-26%[138 µM],.,.,-7%[172 µM]
COc1ccc(CC(=O)NC2CCCN(c3ccnc4ccnn34)C2)cc1 (stereo not drawn),-12%,.,.,5%
N[C@H]1CCN2C(=O)c3cc(-c4ccc(Cl)cc4)ccc3NC(=O)[C@@H]2C1,32µM*,0%[70.6 µM],i,40µM*
CCC(=O)N1CCN(c2nc3c(s2)CC(C(=O)N2CCN(CC)CC2)CC3)CC1 (stereo not drawn),-20%,-2%,i,-2%
CC(C)CNC(=O)N1CC(Oc2ccccc2-c2nc(-c3ccccc3)no2)C1,?,0%,?,?
O=C(Cc1ccccc1F)N1CCOc2ccc(CN3CCc4ccccc4C3)cc2C1,-28%,-29%,i,45µM*
Cc1ccccc1CC(=O)N1CCC2(CC1)NC(=O)N(c1ccccc1)N2,?,6%,i,?
COc1cc(-c2cnc3n[nH]c(-c4ccccc4)c3n2)ccn1,?,-2%[70.6 µM],i,?
O=C1c2c(nc(CNCc3ccc4c(c3)OCO4)n2Cc2ccccc2)NCCN1CCOc1ccccc1,40µM*,-14%,i,?
CC[C@H]1CN(C(=O)N2CCOCC2)CC[C@H]1CC(=O)Nc1nccs1,50µM*,3%[70.6 µM],i,?
COc1cc(CNC(=O)c2ccc3c(c2)NC(C)(CNc2ccccc2)CO3)cc(OC)c1 (stereo not drawn),?,1%,i,35µM*
Cc1cccc(NC(=O)CC2CCCN(c3cnn(CC4CC4)c(=O)c3)C2)c1 (stereo not drawn),25µM*,-7%,i,?
Cc1oc(C(O)c2ccccc2)nc1C(=O)Nc1ccc(C(=O)Nc2ccccc2)cc1 (stereo not drawn),45µM*,?,?,32µM*
CC(C)NC(=O)c1ccccc1OCC1CCCN(Cc2ccc3[nH]ccc3c2)C1 (stereo not drawn),-45%,.,.,?
O=C(NC1CCN(C(=O)c2ccc(-c3cncnc3)cc2)CC1)C1CCCC1,-19%,.,.,-14%

# Assay outcomes (PubChem)
